High-throughput results: PubChem BioAssay, National Center for Advancing Translational Sciences (NCATS)
Rows were chosen to be rich in hits. Some 2.1% of all compounds tested hit in one or more screens of this group.
B2AR arrestin: recruits beta-arrestin to the human beta2-adrenergic receptor; beta-arrestin recruitment to beta2AR, cell-based reporter; P07550; hit rate 0.02% among 330,000; Potency, µM (highest dose often 46.1 µM), inactives show at the highest dose activation, actives largely listed as activators;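 further: potency means the concentration at half of the fitted maximal effect; 0% = DMSO controls and full agonism = EC100 isoproterenol or metaproterenol; nearly all actives have a fitted effect of over 65% in size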
Giardia kill: kills Giardia lamblia; Giardia lamblia trophozoite viability; activity change, % at 7.66 µM, hits read low; hit rate 0.15% among 340,000; AID 540267; in the data active means activity change below about -80%; inconclusive means between about -30% and that limit;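 further: parasites exposed to compound for two days anaerobically before the ATP read; on the % scale 0 is the no-effect control and ±100 the full control effect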
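Viability, read as ATP luminescence: trophozoites at 100 cells/well, compound added, 48 hrs anaerobic at 37 deg C, then 15-30 min room-temperature development before reading.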
p53 reactivator: mutant p53 re-activation in reporter cells; hit rate 0.063% among 320,000; Potency, µM (series often up to 92.2 µM), inactives show top-dose activity change, positive = activation, actives largely listed as activators; H1299 p53-A138V BP100-luciferase reporter, luminescence, 24 h; AID 504706; further: potency means the concentration at half of the fitted maximal effect; % of control where 0% means no effect; nearly all actives have a fitted effect of over 45% in size
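p53-null H1299 cells stably carrying temperature-sensitive p53-A138V and a BP100-luciferase reporter were pinned with compounds (4-point, 1:5 series) and held 24 hrs at 37 deg C. Luminescence was read 10 min after detection reagent.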
ClpP mod: qHTS Assay for Activators of ClpP | AID 651965, 2013 | Potency, µM (doses to about 57.5 µM), inactives show top-dose activity change, negative = active | ATP-dependent Clp protease proteolytic subunit (Bacillus subtilis (strain 168)), P80244 | purified B. subtilis ClpP, FRET peptide cleavage, 20 min | hit rate 1.9% among 340,000; active means well fitted falling curve with a large enough effect; inconclusive means small, poorly fitted or top-dose-only effect; inactive means no such curve, though single readings can be large or run the other way; further: potency means the concentration at half of the fitted maximal effect; the source files actives as falling curves though it sought activators and does not explain the sign; nearly all actives have a fitted effect of over 65% in size
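Buffer: 100 mM Tris/HCl pH8, 100 mM KCl, 0.05% low protease BSA, 2.5% glycerol, 0.01% Tween-20. ClpP 10 microg/mL final; 20 min RT; delta FRET normalized to ADEP and DMSO controls.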
Mito fusion yeast: mitochondrial division inhibition or fusion activation; hit rate 0.23% among 320,000; S. cerevisiae fusion-defective mutant growth rescue, CellTiterGlo 48 h; Potency, µM (titrated, usually from 46.1 µM), without a hit: top-dose growth rescue (activation), actives largely listed as activators; further: potency means the concentration at half of the fitted maximal effect; % of control where 0% means no effect; nearly all actives have a fitted effect of over 45% in size
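S. cerevisiae fusion-defective temperature-sensitive mutants (e.g. fzo1-1, mgm1-5) grown 48 h at 37C in YPEG (ethanol/glycerol non-fermentable) medium with 23 nl compound per well; growth rescue read as CellTiterGlo luminescence.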
uPA surface inh: cell surface uPA generation inhibition; cell surface uPA generation assay, qHTS; Potency, µM (doses to about 38.3 µM), without a hit: at the highest dose activity change, negative = inhibition, most hits filed as inhibitors; hit rate 0.31% among 330,000; active means well fitted inhibition curve with a large enough effect; inconclusive means small, poorly fitted or top-dose-only effect; inactive means no such curve, though single readings can be large or run the other way; tested in mouse RAW 264.7 cells; further: potency means the concentration at half of the fitted maximal effect; on the % scale 0 is the no-effect control and ±100 the full control effect; nearly all actives have a fitted effect of over 55% in size
Active calls of the source: *; ? = inconclusive; · = no result given. Unless noted, the call rests on the fitted dose curve; in most records, active means well fitted curve in the direction sought with a large enough effect; inconclusive means small, poorly fitted or top-dose-only effect, or another doubt; inactive means no such curve, though single readings can be large; an effect the other way counts as inactive or inconclusive.

SMILES	B2AR arrestin	Giardia kill	p53 reactivator	ClpP mod	Mito fusion yeast	uPA surface inh
Cc1ccc(-c2c(NC(=O)C(C)C)n(C)c3ccccc3c2=O)cc1	5%	-23	0%	-3%	8%	-3%
Cc1ccc(NCc2nc3ccccc3n2C)cc1	0%	-5	·	14µM*	-5%	-14%
COC(=O)Cc1[nH]nc2c1C(c1cccc(OC)c1OC)C(C#N)=C(N)O2 (configuration not stated)	-1%	-6	-4%	28µM*	-3%	-1%
O=C(NCC(c1ccc(Cl)cc1)N1CCCCC1)c1ccccc1F (configuration not stated)	·	·	·	-2%	·	·
Cc1[nH]c(=O)cc2ccccc12	-3%	5	6%	22µM*	0%	2%
COC(=O)c1ccccc1NC(=O)c1cccc(COc2ccccc2Cl)c1	0%	6	?	25µM*	6%	-5%
COc1ccc(S(=O)(=O)N2CCOCC2)cc1C(=O)NCc1c(C)nn(Cc2ccccc2)c1C	·	-12	·	-1%	·	8%
O=C(NCCCN1CCCC1=O)C1CCN(S(=O)(=O)c2ccccc2)CC1	0%	7	15%	2%	-3%	5%
O=C(Nc1ccc2c(c1)OCO2)c1ccc(Cl)cc1Cl	0%	13	3%	0%	-4%	-15%
Cc1ccc(C(=O)c2c3ccc(C(F)(F)F)cc3[n+]([O-])n2CCCC(N)=O)cc1	-3%	41	3%	1%	-7%	2%
Cc1ccc(OCC(=O)NCC2(N3CCOCC3)CCCCC2)cc1C	·	·	·	-2%	·	·
CCCn1cc(S(=O)(=O)c2cccc(Cl)c2)c(=O)c2cc(F)c(N3CCCC3)cc21	·	·	·	-24%	·	·
CC(C)(C)c1ccc(/C=C/C(=O)NC2=NCCS2)cc1	-1%	-15	11%	-9%	5%	2%
CC(C)Cc1nc(N2CCCCC2)c(C#N)c2c1CCC2	0%	-15	?	35µM*	8%	6%
CCOC(=O)c1ccc(NC(=O)N2CCN(c3ccccn3)CC2)cc1	0%	11	-3%	22µM*	0%	3%
O=C(Nc1ccccc1Cl)N1CCN(c2ccccn2)CC1	0%	10	6%	22µM*	-1%	·
CCOc1cc(S(=O)(=O)N2CCC(Cc3ccccc3)CC2)c(OCC)cc1-n1cnnn1	0%	-1	1%	14µM*	-6%	8%
CCN(CCCNC(=O)CN1N=C(c2ccc(OC)cc2)CCC1=O)c1cccc(C)c1	·	·	·	-6%	·	·
COc1ccc2nc(N=Nc3ccc(N(C)C)cc3)sc2c1	0%	-82*	2%	2%	-4%	-12%
CCN1CCN(c2cc3c(cc2F)c(=O)c(S(=O)(=O)c2ccc(OC)cc2)cn3CC)CC1	·	·	·	7.9µM*	·	·
COc1ccc(Br)cc1Cn1nnc(C(=O)Nc2ccc3c(c2)OCCO3)c1N	0%	12	-2%	-2%	10µM*	?
COCCNC(=O)c1c(N)n(CCCn2ccnc2)c2nc3ccccc3nc12	0%	13	-3%	16µM*	7%	-2%
COc1cccc(CN2CCN(CC(=O)Nc3ccccc3Cl)CC2)c1	0%	13	-3%	14µM*	2%	4%
COc1cc2[nH]c(=O)n(CCCC(=O)NCCc3ccccc3)c(=O)c2cc1OC	0%	3	10%	-1%	0%	1%
COc1ccc(CC(=O)NCC(c2cccs2)S(=O)(=O)c2ccc(Cl)cc2)cc1 (configuration not stated)	·	·	·	-1%	·	·
SMILES	B2AR arrestin	Giardia kill	p53 reactivator	ClpP mod	Mito fusion yeast	uPA surface inh
CCOC(=O)Cc1c(C)nc2c(-c3ccccc3)c(C)[nH]n2c1=O	-1%	7	-5%	28µM*	4%	6%
COc1ccccc1NC(=O)CN1CCN(CC(=O)Nc2ccccc2Cl)CC1	0%	-28	10%	0%	16%	7%
CCOc1ccc(C(=O)Nc2ccc3[nH]ncc3c2)cc1	-1%	?	6%	-7%	-1%	5µM*
CCOc1c2ccoc2nc2c(OC)c(OC)ccc12	0%	-18	3%	4%	4%	?
CCOC(=O)Cn1c(-c2ccccn2)nc2ccccc21	0%	-21	-1%	28µM*	1%	3%
COc1ccccc1Nc1nc(C)cc(C)n1	0%	22	24%	18µM*	-6%	-4%
Cc1ccsc1-c1nc(-c2ccccc2)c(-c2ccccc2)[nH]1	0%	3	4%	28µM*	-10%	-4%
CCN(C(=O)Cc1cccs1)c1nnc(-c2cc(OC)c(OC)c(OC)c2)s1	0%	-6	-14%	22µM*	10%	2%
COc1ccc(-c2nc3ccccc3o2)cc1NC(=O)C(C)(C)Oc1ccc(Br)cc1	·	·	·	-33%	·	·
COc1ccccc1OC(C)C(=O)Nc1c(C(=O)c2ccc(Cl)cc2)oc2ccccc12 (configuration not stated)	·	·	·	-1%	·	·
O=C(COc1ccc2ccc(=O)oc2c1)Nc1cccc(S(=O)(=O)N2CCCCC2)c1	0%	-11	-5%	35µM*	-3%	-4%
CCc1ccccc1NC(=O)Cn1nc(N2CCN(c3ccccc3OC)CC2)ccc1=O	·	·	·	1%	·	·
CCOc1cccc(C(=O)N(Cc2ccc(C)o2)C2CCS(=O)(=O)C2)c1 (configuration not stated)	·	·	·	1%	·	·
O=C(c1ccc2c3n(nc2c1)-c1ccccc1CO3)N1CCOCC1	0%	10	17%	-14%	-108%	7.1µM*
O=C(CCC(=O)N(CC(=O)NC1CCCCC1)c1ccc2c(c1)OCCO2)Nc1ccccn1	0%	·	5%	·	22µM*	·
CCc1ccc(NC(=O)c2ccc3c(c2)N(Cc2ccc(C)cc2)CCS3)cc1	·	·	·	4%	·	·
CCOC(=O)c1sc(NC(=O)C2CC2)cc1C	0%	20	10%	-8%	21%	-10%
Cc1ccc(-c2csc3ncnc(Sc4nnnn4-c4ccccc4)c23)cc1	·	·	·	-15%	·	·
CCN(CC)S(=O)(=O)c1ccc(NC(=O)[C@H](CSCc2ccccc2)N2Cc3ccccc3C2=O)cc1	·	-7	·	-1%	·	·
COc1cccc(CCNC(=O)Cn2c(-c3cccs3)cc3ccccc32)c1	·	·	·	4%	·	·
Cn1cc(Br)c(C(=O)N/N=C/c2cccc(OC3CSC3)c2)n1	-1%	8	?	-2%	?	-3%
O=[N+]([O-])c1cncc([N+](=O)[O-])c1Nc1cccc(O)c1	0%	?	-6%	1%	-10%	10µM*
CCOc1cccc(OCCCOc2ccccc2)c1	-1%	-8	9%	1%	0%	7%
